# Measurements taken from ChEMBL document CHEMBL1961873, “Compounds: GSK PKIS; Assays: Nanosyn kinase panel” (2012).
# Several values for one entry are separate records, joined by “and”; a condition that tells them apart may be missing. Equal values may be shown once.
# Key:
# [1] = molecular target: Calcium/calmodulin-dependent protein kinase type II subunit alpha (Homo sapiens) (UniProt Q9UQM7); details: at 1 µM;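 note: reported value is a mean percent inhibition of CAMK2A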
# [2] = molecular target: Calcium/calmodulin-dependent protein kinase type II subunit delta (Homo sapiens) (UniProt Q13557); details: at 0.1 µM
# Calcium/calmodulin-dependent protein kinase type II subunit delta (Homo sapiens), sequence (Q13557 whole entry): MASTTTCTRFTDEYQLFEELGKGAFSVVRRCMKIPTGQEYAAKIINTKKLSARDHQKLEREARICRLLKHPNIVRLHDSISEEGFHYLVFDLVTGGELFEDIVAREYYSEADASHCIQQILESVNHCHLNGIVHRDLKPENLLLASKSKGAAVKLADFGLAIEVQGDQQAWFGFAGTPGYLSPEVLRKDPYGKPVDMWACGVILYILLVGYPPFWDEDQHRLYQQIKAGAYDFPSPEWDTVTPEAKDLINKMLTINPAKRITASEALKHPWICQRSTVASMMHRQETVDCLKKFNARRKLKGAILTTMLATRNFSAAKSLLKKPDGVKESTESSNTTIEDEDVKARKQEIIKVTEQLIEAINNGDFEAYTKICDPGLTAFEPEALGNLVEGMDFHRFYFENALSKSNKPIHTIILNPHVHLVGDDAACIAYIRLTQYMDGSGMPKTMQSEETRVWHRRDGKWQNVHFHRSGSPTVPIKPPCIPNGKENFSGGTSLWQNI
# [3] = molecular target: Calcium/calmodulin-dependent protein kinase type II subunit delta (Homo sapiens) (UniProt Q13557); details: at 1 µM
# [4] = molecular target: T1, Calcium/calmodulin-dependent protein kinase type IV (Homo sapiens) (UniProt Q16566); details: at 0.1 µM
# T1 sequence (whole entry): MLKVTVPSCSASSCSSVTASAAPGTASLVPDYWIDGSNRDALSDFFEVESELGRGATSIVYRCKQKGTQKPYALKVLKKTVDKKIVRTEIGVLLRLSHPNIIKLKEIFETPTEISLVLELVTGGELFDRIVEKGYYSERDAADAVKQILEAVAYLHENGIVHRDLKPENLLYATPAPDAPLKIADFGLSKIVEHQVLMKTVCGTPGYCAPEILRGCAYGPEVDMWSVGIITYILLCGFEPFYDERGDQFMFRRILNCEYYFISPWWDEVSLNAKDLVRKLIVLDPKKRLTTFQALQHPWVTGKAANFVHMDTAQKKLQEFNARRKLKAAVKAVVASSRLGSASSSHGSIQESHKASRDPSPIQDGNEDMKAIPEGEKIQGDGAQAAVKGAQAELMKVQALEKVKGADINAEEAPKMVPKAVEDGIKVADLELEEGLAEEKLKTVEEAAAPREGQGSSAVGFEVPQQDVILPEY
# [5] = molecular target: T1, Calcium/calmodulin-dependent protein kinase type IV (Homo sapiens); details: at 1 µM
# [6] = molecular target: T2, Serine/threonine-protein kinase Chk1 (Homo sapiens) (UniProt O14757); details: at 0.1 µM
# T2 sequence (whole entry): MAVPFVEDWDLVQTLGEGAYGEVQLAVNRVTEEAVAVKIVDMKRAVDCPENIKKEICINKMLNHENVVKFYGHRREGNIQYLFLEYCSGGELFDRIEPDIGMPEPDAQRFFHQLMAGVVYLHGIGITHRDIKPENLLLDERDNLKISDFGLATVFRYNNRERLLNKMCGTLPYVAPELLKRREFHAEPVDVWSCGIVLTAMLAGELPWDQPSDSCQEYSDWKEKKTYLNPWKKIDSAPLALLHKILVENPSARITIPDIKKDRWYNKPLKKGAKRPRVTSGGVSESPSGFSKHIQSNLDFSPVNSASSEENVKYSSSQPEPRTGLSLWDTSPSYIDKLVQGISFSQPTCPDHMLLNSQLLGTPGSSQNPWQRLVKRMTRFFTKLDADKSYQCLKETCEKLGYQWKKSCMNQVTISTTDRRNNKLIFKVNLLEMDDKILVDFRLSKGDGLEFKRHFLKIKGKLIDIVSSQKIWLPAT
# [7] = molecular target: T2, Serine/threonine-protein kinase Chk1 (Homo sapiens); details: at 1 µM
# [8] = molecular target: Serine/threonine-protein kinase Chk2 (Homo sapiens) (UniProt O96017); details: at 0.1 µM
# Serine/threonine-protein kinase Chk2 (Homo sapiens), sequence (O96017 whole entry): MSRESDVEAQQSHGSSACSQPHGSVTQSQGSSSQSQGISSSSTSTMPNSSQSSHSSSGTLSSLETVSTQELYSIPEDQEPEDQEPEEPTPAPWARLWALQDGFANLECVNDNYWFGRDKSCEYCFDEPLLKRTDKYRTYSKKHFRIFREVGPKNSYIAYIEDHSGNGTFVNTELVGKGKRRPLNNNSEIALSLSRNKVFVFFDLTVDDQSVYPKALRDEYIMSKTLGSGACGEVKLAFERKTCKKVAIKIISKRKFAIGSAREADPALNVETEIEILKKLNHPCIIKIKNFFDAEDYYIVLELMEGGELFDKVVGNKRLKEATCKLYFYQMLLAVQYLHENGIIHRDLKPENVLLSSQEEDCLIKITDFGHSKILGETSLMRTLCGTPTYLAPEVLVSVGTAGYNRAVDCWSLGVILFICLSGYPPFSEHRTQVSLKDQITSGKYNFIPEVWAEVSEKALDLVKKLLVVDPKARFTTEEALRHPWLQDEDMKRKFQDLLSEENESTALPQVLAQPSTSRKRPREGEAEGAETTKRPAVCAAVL
# [9] = molecular target: Serine/threonine-protein kinase Chk2 (Homo sapiens) (UniProt O96017); details: at 1 µM
# [10] = molecular target: Death-associated protein kinase 1 (Homo sapiens) (UniProt P53355); details: at 0.1 µM
# Death-associated protein kinase 1 (Homo sapiens), sequence (P53355 whole entry, looked up): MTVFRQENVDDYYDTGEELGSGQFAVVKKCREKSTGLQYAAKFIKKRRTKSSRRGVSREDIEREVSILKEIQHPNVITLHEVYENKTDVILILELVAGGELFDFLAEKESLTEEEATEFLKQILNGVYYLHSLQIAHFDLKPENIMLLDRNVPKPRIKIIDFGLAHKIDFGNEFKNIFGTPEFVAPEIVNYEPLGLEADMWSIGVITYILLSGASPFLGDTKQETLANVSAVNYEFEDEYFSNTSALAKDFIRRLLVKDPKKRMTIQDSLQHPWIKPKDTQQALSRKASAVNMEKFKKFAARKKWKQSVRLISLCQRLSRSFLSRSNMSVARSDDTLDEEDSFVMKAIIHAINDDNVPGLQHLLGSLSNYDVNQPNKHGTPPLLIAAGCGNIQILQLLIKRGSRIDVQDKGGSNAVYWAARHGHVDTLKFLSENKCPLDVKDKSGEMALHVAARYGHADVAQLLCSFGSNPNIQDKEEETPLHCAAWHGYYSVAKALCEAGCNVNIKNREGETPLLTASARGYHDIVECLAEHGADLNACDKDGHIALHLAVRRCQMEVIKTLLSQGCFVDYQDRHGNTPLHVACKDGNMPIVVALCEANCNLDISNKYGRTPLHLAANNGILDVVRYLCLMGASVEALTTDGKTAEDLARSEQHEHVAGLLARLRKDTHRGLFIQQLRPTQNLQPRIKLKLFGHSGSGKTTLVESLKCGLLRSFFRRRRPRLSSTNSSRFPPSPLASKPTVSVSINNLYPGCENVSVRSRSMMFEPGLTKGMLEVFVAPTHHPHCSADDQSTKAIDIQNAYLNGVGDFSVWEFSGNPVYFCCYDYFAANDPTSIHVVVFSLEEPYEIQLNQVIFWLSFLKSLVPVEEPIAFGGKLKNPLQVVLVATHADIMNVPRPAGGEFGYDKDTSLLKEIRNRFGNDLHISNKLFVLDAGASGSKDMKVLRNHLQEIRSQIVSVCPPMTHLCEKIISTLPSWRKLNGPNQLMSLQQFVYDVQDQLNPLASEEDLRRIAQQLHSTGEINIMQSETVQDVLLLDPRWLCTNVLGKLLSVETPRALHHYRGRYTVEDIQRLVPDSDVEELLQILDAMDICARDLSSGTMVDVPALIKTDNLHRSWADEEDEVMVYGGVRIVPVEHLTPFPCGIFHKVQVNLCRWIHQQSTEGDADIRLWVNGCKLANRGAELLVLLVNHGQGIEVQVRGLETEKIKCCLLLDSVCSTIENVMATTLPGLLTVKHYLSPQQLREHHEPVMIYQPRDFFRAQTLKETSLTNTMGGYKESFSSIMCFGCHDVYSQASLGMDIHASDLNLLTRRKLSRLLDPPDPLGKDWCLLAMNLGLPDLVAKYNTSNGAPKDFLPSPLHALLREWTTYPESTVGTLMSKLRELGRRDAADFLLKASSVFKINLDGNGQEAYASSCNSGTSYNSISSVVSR
# [11] = molecular target: Death-associated protein kinase 1 (Homo sapiens) (UniProt P53355); details: at 1 µM
# [12] = molecular target: T3, Serine/threonine-protein kinase DCLK2 (Homo sapiens) (UniProt Q8N568); details: at 0.1 µM
# T3 sequence (whole entry): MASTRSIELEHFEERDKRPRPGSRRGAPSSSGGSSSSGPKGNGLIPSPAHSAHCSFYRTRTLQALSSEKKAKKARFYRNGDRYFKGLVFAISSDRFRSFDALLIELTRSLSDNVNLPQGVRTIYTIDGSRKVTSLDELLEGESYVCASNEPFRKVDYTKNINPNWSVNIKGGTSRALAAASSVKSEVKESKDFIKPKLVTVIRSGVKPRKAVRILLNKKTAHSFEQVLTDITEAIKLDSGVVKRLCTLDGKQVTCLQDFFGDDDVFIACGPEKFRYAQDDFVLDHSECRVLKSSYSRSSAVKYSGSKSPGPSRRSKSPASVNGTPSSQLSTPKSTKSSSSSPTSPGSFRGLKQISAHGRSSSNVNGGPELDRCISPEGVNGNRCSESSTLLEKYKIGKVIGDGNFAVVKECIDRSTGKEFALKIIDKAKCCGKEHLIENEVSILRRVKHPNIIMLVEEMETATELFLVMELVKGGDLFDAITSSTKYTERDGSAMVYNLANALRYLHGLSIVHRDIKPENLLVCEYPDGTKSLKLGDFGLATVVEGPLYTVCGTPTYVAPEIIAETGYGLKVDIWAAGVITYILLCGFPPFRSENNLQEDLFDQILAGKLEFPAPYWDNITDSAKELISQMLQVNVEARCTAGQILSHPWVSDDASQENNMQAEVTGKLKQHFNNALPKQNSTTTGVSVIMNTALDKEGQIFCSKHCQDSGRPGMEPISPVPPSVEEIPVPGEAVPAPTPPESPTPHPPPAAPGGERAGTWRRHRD
# [13] = molecular target: T3, Serine/threonine-protein kinase DCLK2 (Homo sapiens); details: at 1 µM
# [14] = molecular target: MAP kinase-activated protein kinase 2 (Homo sapiens) (UniProt P49137); details: at 0.1 µM
# MAP kinase-activated protein kinase 2 (Homo sapiens), sequence (P49137 whole entry, looked up): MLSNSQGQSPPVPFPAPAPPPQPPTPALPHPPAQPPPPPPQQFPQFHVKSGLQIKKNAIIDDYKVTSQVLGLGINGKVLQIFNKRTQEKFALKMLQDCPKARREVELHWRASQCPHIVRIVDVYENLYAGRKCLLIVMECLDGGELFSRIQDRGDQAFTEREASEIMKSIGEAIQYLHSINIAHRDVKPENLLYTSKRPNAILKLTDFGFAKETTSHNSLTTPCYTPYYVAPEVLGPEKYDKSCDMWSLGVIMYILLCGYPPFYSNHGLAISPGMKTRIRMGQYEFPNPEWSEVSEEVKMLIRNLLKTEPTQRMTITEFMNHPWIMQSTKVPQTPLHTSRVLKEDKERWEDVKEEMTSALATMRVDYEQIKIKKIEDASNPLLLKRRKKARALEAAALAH
# [15] = molecular target: MAP kinase-activated protein kinase 2 (Homo sapiens) (UniProt P49137); details: at 1 µM
# [16] = molecular target: MAP kinase-activated protein kinase 3 (Homo sapiens) (UniProt Q16644); details: at 0.1 µM
# MAP kinase-activated protein kinase 3 (Homo sapiens), sequence (Q16644 whole entry, looked up): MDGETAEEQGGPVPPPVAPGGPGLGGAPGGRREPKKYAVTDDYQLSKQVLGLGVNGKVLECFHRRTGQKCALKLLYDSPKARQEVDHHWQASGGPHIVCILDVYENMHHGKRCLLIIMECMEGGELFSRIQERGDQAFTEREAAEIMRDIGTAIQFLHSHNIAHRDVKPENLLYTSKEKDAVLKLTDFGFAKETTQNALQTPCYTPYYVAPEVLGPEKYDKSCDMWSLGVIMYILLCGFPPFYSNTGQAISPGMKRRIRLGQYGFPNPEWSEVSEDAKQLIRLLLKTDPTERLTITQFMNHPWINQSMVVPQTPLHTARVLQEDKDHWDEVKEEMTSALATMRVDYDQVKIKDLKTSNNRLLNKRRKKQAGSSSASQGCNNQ
# [17] = molecular target: MAP kinase-activated protein kinase 3 (Homo sapiens) (UniProt Q16644); details: at 1 µM
# [18] = molecular target: Serine/threonine-protein kinase MARK1 (Homo sapiens) (UniProt Q9P0L2); details: at 0.1 µM
# Serine/threonine-protein kinase MARK1 (Homo sapiens), sequence (Q9P0L2 whole entry, looked up): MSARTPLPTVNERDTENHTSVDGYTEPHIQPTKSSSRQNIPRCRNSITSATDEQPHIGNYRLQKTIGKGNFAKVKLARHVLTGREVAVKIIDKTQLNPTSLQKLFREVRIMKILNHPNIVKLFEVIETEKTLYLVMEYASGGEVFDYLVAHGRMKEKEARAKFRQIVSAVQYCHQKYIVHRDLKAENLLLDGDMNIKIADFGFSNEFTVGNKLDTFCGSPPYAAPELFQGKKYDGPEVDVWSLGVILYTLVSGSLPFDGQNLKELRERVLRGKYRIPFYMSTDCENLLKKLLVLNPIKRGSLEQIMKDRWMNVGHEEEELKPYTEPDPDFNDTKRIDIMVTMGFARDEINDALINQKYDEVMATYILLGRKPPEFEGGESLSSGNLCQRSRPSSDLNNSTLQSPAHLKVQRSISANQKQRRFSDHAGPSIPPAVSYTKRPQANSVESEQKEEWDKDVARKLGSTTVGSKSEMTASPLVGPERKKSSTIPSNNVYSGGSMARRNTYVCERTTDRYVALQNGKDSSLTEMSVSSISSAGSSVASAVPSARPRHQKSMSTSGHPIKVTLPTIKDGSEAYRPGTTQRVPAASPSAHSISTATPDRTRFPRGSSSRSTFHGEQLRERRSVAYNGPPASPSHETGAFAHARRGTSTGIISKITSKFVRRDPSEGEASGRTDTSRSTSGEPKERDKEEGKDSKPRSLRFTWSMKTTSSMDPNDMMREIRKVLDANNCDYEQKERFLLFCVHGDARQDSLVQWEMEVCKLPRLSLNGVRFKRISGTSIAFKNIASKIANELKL
# [19] = molecular target: Serine/threonine-protein kinase MARK1 (Homo sapiens) (UniProt Q9P0L2); details: at 1 µM
# [20] = molecular target: MAP/microtubule affinity-regulating kinase 3 (Homo sapiens) (UniProt P27448); details: at 0.1 µM;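 note: mean percent inhibition of MARK3 kinase activity, measured within the GSK PKIS screening panel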
# Calcium/calmodulin-dependent protein kinase type II subunit alpha (Homo sapiens), sequence (Q9UQM7 whole entry): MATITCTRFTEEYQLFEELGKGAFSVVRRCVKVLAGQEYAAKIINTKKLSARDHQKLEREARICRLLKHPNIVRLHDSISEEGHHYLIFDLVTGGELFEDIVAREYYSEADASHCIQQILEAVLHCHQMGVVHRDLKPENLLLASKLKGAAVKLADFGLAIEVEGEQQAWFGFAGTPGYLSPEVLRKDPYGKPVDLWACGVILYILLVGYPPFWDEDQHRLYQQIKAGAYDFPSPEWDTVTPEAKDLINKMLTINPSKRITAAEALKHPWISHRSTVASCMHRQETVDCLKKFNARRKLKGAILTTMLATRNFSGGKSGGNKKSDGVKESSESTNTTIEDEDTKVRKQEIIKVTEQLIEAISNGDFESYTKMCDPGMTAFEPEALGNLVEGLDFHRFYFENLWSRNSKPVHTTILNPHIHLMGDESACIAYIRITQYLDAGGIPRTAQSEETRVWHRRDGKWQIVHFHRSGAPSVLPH
Structure (SMILES),inhibition [1],inhibition [2],inhibition [3],inhibition [4],inhibition [5],inhibition [6],inhibition [7],inhibition [8],inhibition [9],inhibition [10],inhibition [11],inhibition [12],inhibition [13],inhibition [14],inhibition [15],inhibition [16],inhibition [17],inhibition [18],inhibition [19],inhibition [20]
O=C1Nc2ccccc2/C1=C1\CCc2cc(O)ccc21,8.04%,6.22%,13%,0.46%,-0.69%,-1.18%,9.92%,1.37%,21.3%,-1.94%,-2.93%,2.55%,0.84%,-0.94%,-0.15%,-1.04%,-1.15%,8.64%,33.8%,7.19%
COc1cccc(Nc2nccc(-c3cnn4ncccc34)n2)c1,13.8%,6.9%,35.4%,-0.56%,-1.54%,-2.67%,3.93%,1.92%,11.2%,-0.58%,0.16%,-2.05%,2.73%,1.39%,-0.06%,2.8%,2.89%,4.15%,27.7%,4.03%
CCCNc1cccc(-n2ncc3c(N/N=C/c4ccncc4)ncnc32)c1,3.36%,1.11%,1.17%,-2.8%,-3.1%,-4.03%,-5.65%,-4.06%,0.34%,-6.43%,-8.41%,6.83%,2.98%,-2.72%,-2.37%,-5.26%,-4.82%,2.01%,10.3%,3.4%
NS(=O)(=O)c1ccc(N/N=C2\C(=O)Nc3cccc(CCc4ccncc4)c32)cc1,1.32%,-0.63%,4.29%,1.59%,0.34%,1.74%,1.93%,-0.6%,0.61%,-0.39%,-1.65%,-0.47%,-0.08%,-0.02%,-0.84%,0.82%,0.37%,2.29%,5.9%,1.2%
CNC(=O)c1cncc(/C=C/c2ccccc2C)c1,3.24%,2.3%,3.14%,-1.31%,-2.38%,5.89%,5.73%,2.11%,3.83%,6.54%,7.67%,0.83%,0.28%,1.99%,2.51%,3.43%,3.22%,2.55%,7.06%,3.94%
Fc1cccc(COc2ccc(Nc3ncncc3C#Cc3ccccc3)cc2Cl)c1,3.65%,2.79%,2.05%,-2.29%,-4.84%,3.29%,5.99%,3.47%,5.22%,5.08%,5.6%,1.92%,-0.09%,2.63%,2.47%,4.72%,6.08%,4.09%,5.61%,4.58%
Cc1nnc(-c2cccc(-c3ccc(C(=O)NCC4CC4)cc3)c2)o1,3.99%,3.26%,6.04%,-2.72%,-2.97%,4.9%,5.14%,3.86%,4.86%,5.32%,6.03%,1.25%,4.29%,2.92%,2.7%,5.72%,6.73%,4.06%,6.5%,4.12%
NC(=O)c1ccc2c(-c3ccnc(NCCCO)n3)c(-c3ccc(F)cc3)nn2c1,3.63%,4.46%,3.95%,0.65%,0.03%,8.23%,7.94%,10.1%,10.6%,11.7%,15.1%,1.81%,1.24%,5.03%,5.02%,39.7%,43.4%,4.33%,4.69%,4.33%
COc1cc(N2CCN(C(C)C)CC2)ccc1Nc1nc(Nc2cccc(F)c2C(=O)O)c2cc[nH]c2n1,4.14%,3.26%,6.33%,-2.13%,-1.74%,1.97%,6.1%,4.99%,26.3%,3.88%,2.32%,0.91%,1.63%,2.14%,1.32%,4.39%,4.68%,3.19%,8.61%,4.95%
CCS(=O)(=O)c1ccc(OC)c(Nc2ncc(-c3cccc(C(C)=O)c3)o2)c1,1.16%,1.73%,3.23%,-3%,-5.43%,-0.75%,-1.38%,1.62%,3.67%,2.47%,3.26%,-0.25%,-0.78%,2.19%,1.71%,3%,3.61%,1.61%,3.04%,0.57%
Cn1c(-c2nonc2N)nc2cnccc21,1.59%,2.9%,4.76%,2.54%,2.02%,1.55%,2.48%,2.16%,3.21%,2.36%,2.42%,0%,5.3%,1.66%,1.06%,3.29%,2.75%,3.2%,7.22%,0.25%
O=C(O[C@H]1CN[C@H](C#Cc2cc3ncnc(Nc4ccc5c(cnn5Cc5ccccc5)c4)c3s2)C1)N1CCOCC1,-1.88%,0.73%,0.8%,0.67%,-0.25%,0.36%,-0.07%,-1.25%,0.86%,-0.35%,-1.55%,-2.27%,-1.86%,-0.79%,-0.97%,0%,-0.37%,0.33%,3.97%,-1.73%
CS(=O)(=O)Nc1ccc(-c2ccc3c(NC(=O)C4CC4)n[nH]c3c2)cc1,3.84%,3.65%,3.38%,-0.67%,-0.43%,1.65%,1.61%,4.58%,7.38%,2.51%,4.64%,1.42%,1.42%,1.53%,1.14%,3.27%,3.44%,2.32%,2.73%,3.47%
N#Cc1ccc2c(-c3ccnc(NC4CC4)n3)c(-c3ccc(F)cc3)nn2c1,-1.71%,0.13%,-1.01%,0.17%,-2.53%,-1.96%,-0.86%,-0.32%,0.27%,1.33%,0.06%,-0.01%,1.17%,0.5%,-0.23%,32.7%,35.1%,0.42%,1.08%,2.94%
Nc1nonc1-c1nc2cnccc2n1C1CC1,5.07% and 5.46%,3.94% and 2.63%,7.79% and 4%,-0.5% and 1.35%,0.32% and 1.21%,3.32% and 0.59%,14.4% and 10.5%,2.75% and 1.53%,6.34% and 2.63%,2.98% and -0.26%,4% and -1.82%,1.88% and -0.85%,3.6% and -3.51%,1.36% and 1.4%,1.45% and 0.82%,5.15% and 2.54%,6.05% and 1.43%,6.69% and 4.73%,23.2% and 20.6%,7.63% and 5.91%
CCOc1ccc2c(-c3ccnc(Nc4cc(OC)cc(C(F)(F)F)c4)n3)cnn2n1,-0.03%,0.7%,1.42%,1.18%,-0.28%,3.19%,1.38%,-0.97%,0.04%,0.8%,1.23%,-0.5%,4.41%,0.58%,-0.09%,0.28%,-1.31%,-0.04%,2.77%,-1.2%
COc1ccc(Nc2ncc(-c3ccccc3)o2)cc1OC,4.71%,0.93%,8.26%,-0.62%,1.46%,-0.04%,50.5%,-0.14%,2.24%,1.44%,1.47%,0.15%,5.3%,-0.12%,-0.35%,0.05%,0.81%,2.68%,20.4%,4.59%
c1cnn2ncc(-c3ccnc(NCCCN4CCOCC4)n3)c2c1,6.81%,3.65%,3.72%,-0.02%,-0.41%,0.25%,1.83%,2.74%,3.47%,-0.4%,-0.07%,1.46%,1.43%,1.81%,2.19%,4.59%,4.86%,1.78%,5.05%,2.58%
CS(=O)(=O)Nc1ccc(-c2cc(-c3ccccc3)cc(C(N)=O)c2N)cc1,-1.32%,0.44%,1.39%,-3.34%,-0.72%,3.76%,0.63%,1.07%,1.94%,2.28%,1.38%,-0.48%,1.02%,1.59%,1.42%,0.37%,2.22%,0.39%,1.47%,-0.54%
